Data reported in PubChem BioAssay (EPA / NIEHS).
Calls of active or inactive are those of the source. How the source made its calls: active means hit-call score of the fitted dose curve at least 0.9, where 1 is the maximum; inactive means score below 0.9.

Assays:
[1] = read-out: Thrombomodulin, THBD (gene 7056); experiment: BSK_CASM3C_Thrombomodulin: BioMAP Diversity Plus: CASM3C Assay for Thrombomodulin Biomarker Activity (AID 2283051); conditions: primary human coronary artery smooth muscle cells; actives raise or lower the signal;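 further: thrombomodulin protein level measured by ELISA 24 h after dosing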
[2] = read-out: Tissue Factor, F3 (gene 2152); experiment: BSK_CASM3C_TissueFactor: BioMAP Diversity Plus: CASM3C Assay for Tissue Factor Biomarker Activity (AID 2283052); conditions: primary human coronary artery smooth muscle cells; actives raise or lower the signal;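 further: cell surface tissue factor protein level read by ELISA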
[3] = read-out: Interferon-gamma inducible Protein 10 (IP10), CXCL10 (gene 3627); experiment: BSK_hDFCGF_IP10: BioMAP Diversity Plus: hDFCGF Assay for Interferon-gamma inducible Protein 10 (IP10) Biomarker Activity (AID 2283053); conditions: primary human foreskin fibroblasts; actives raise or lower the signal
How it was run: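 Primary human foreskin fibroblasts exposed to chemicals for 24 h. IP-10 measured by ELISA; changes fitted bidirectionally against DMSO baseline.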

[4] = read-out: Urokinase-type plasminogen activator receptor (uPAR), PLAUR (gene 5329); experiment: BSK_CASM3C_uPAR: BioMAP Diversity Plus: CASM3C Assay for Urokinase-type plasminogen activator receptor (uPAR) Biomarker Activity (AID 2283054); conditions: primary human coronary artery smooth muscle cells; actives raise or lower the signal;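 further: cell-surface uPAR protein level quantified by ELISA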
[5] = read-out: Vascular cell adhesion molecule 1 (VCAM1), VCAM1 (gene 7412); experiment: BSK_CASM3C_VCAM1: BioMAP Diversity Plus: CASM3C Assay for Vascular cell adhesion molecule 1 (VCAM1) Biomarker Activity (AID 2283055); conditions: primary human coronary artery smooth muscle cells; actives raise or lower the signal;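 further: VCAM-1 protein level quantified by ELISA on the cells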
[6] = read-out: Collagen III, COL3A1 (gene 1281); experiment: BSK_hDFCGF_CollagenIII: BioMAP Diversity Plus: hDFCGF Assay for Collagen III Biomarker Activity (AID 2283056); conditions: primary human foreskin fibroblasts; actives raise or lower the signal
How it was run: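 ELISA readout of Collagen III in human dermal (foreskin) fibroblasts, taken 24 h post-treatment. Gain or loss relative to DMSO vehicle fitted in both directions.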

[7] = read-out: Epidermal growth factor receptor (EGFR), EGFR (gene 1956); experiment: BSK_hDFCGF_EGFR: BioMAP Diversity Plus: hDFCGF Assay for Epidermal growth factor receptor (EGFR) Biomarker Activity (AID 2283057); conditions: primary human foreskin fibroblasts; actives raise or lower the signal
How it was run: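 Primary human foreskin fibroblasts (hDFCGF system), sampled 24 h after dosing; EGFR quantified by ELISA. Bidirectional fit relative to DMSO baseline; SRB total-protein staining in parallel cultures for cytotoxicity.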

[8] = read-out: Interleukin-8 (IL8), CXCL8 (gene 3576); experiment: BSK_hDFCGF_IL8: BioMAP Diversity Plus: hDFCGF Assay for Interleukin-8 (IL8) Biomarker Activity (AID 2283058); conditions: primary human foreskin fibroblasts; actives raise or lower the signal
How it was run: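 IL-8 levels read by ELISA at 24 hours after dosing human skin fibroblast cultures. Parallel SRB staining assessed overt cytotoxicity, and gain or loss of signal was fitted against DMSO control.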

[9] = BSK_hDFCGF_Proliferation: Cell Proliferation Assessment in the BioMAP Diversity Plus: hDFCGF Assay (AID 2283059); conditions: primary human foreskin fibroblasts;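 further: curves fitted for both rise and fall of signal versus DMSO baseline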
How it was run: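 Primary human foreskin fibroblasts, sub-confluent; […]; 10% TCA fix, 0.1% SRB stain, A560 total protein. Gain/loss fitted bidirectionally vs DMSO control.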

[10] = read-out: Macrophage colony-stimulating factor (MCSF), CSF1 (gene 1435); experiment: BSK_hDFCGF_MCSF: BioMAP Diversity Plus: hDFCGF Assay for Macrophage colony-stimulating factor (MCSF) Biomarker Activity (AID 2283060); conditions: primary human foreskin fibroblasts; actives raise or lower the signal
How it was run: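 M-CSF levels read by ELISA at 24 h post-dosing in human skin fibroblasts. Parallel cultures stained with SRB assessed cytotoxicity at the same time point; response fitted in both directions against the DMSO baseline.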

[11] = BSK_hDFCGF_SRB: Viability Assessment in the BioMAP Diversity Plus: hDFCGF Assay (AID 2283061); conditions: primary human foreskin fibroblasts;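 further: cells exposed to compound for 24 h before the read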
How it was run: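 Viability was read as total protein: after 10% TCA fixation, wells were stained with 0.1% sulforhodamine B and read at 560 nm. Primary human foreskin fibroblasts were dosed for 24 h, with bidirectional fitting versus DMSO.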

[12] = read-out: TIMP metallopeptidase inhibitor 1 (TIMP1), TIMP1 (gene 7076); experiment: BSK_hDFCGF_TIMP1: BioMAP Diversity Plus: hDFCGF Assay for TIMP metallopeptidase inhibitor 1 (TIMP1) Biomarker Activity (AID 2283062); conditions: primary human foreskin fibroblasts; actives raise or lower the signal
How it was run: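 TIMP-1 measured by ELISA 24 h after chemical dosing of primary human skin fibroblasts, with gain or loss fitted relative to DMSO. Parallel SRB staining (560 nm) monitored overt cytotoxicity.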

[13] = read-out: Monokine induced gamma interferon (MIG), CXCL9 (gene 4283); experiment: BSK_hDFCGF_MIG: BioMAP Diversity Plus: hDFCGF Assay for Monokine induced gamma interferon (MIG) Biomarker Activity (AID 2283063); conditions: primary human foreskin fibroblasts; actives raise or lower the signal
How it was run: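 Human primary foreskin fibroblasts in the hDFCGF system, exposed to test chemical for 24 h; MIG measured by ELISA. Bidirectional curve fitting against DMSO negative control as activity baseline.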

[14] = read-out: Matrix Metallopeptidase 1 (MMP1), MMP1 (gene 4312); experiment: BSK_hDFCGF_MMP1: BioMAP Diversity Plus: hDFCGF Assay for Matrix Metallopeptidase 1 (MMP1) Biomarker Activity (AID 2283064); conditions: primary human foreskin fibroblasts; actives raise or lower the signal
How it was run: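 hDFCGF primary fibroblasts (human foreskin); chemical added; 24 h; MMP1 by ELISA; bidirectional fit vs DMSO.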

[15] = read-out: Vascular cell adhesion molecule 1 (VCAM1), VCAM1 (gene 7412); experiment: BSK_hDFCGF_VCAM1: BioMAP Diversity Plus: hDFCGF Assay for Vascular cell adhesion molecule 1 (VCAM1) Biomarker Activity (AID 2283065); conditions: primary human foreskin fibroblasts; actives raise or lower the signal;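 on AC50: VCAM-1 protein level quantified by ELISA after 24 h chemical exposure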
How it was run: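 ELISA readout of VCAM-1 on human dermal fibroblast primary cultures, 24 h after chemical exposure. Gain or loss of signal fitted in both directions against DMSO baseline.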

[16] = read-out: Plasminogen activator inhibitor-1 (PAI1), SERPINE1 (gene 5054); experiment: BSK_hDFCGF_PAI1: BioMAP Diversity Plus: hDFCGF Assay for Plasminogen activator inhibitor-1 (PAI1) Biomarker Activity (AID 2283066); conditions: primary human foreskin fibroblasts; actives raise or lower the signal
How it was run: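 Human foreskin fibroblast primary cells, 24 h chemical exposure; PAI-1 measured by ELISA. Bidirectional fitting relative to DMSO; parallel cultures stained with SRB for total protein to flag overt cytotoxicity.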

[17] = read-out: Intercellular Adhesion Molecule 1 (ICAM1), ICAM1 (gene 3383); experiment: BSK_KF3CT_ICAM1: BioMAP Diversity Plus: KF3CT Assay for Intercellular Adhesion Molecule 1 (ICAM1) Biomarker Activity (AID 2283067); conditions: primary human keratinocytes with fibroblasts; actives raise or lower the signal
How it was run: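 Cell-surface ICAM-1 was measured by ELISA 24 h after dosing primary human skin keratinocytes co-cultured with fibroblasts. Parallel SRB staining tracked overt cytotoxicity. Gain or loss of signal was fitted relative to DMSO.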

[18] = read-out: Interferon-gamma inducible Protein 10 (IP10), CXCL10 (gene 3627); experiment: BSK_KF3CT_IP10: BioMAP Diversity Plus: KF3CT Assay for Interferon-gamma inducible Protein 10 (IP10) Biomarker Activity (AID 2283068); conditions: primary human keratinocytes with fibroblasts; actives raise or lower the signal
How it was run: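 In a primary skin co-culture of keratinocytes and fibroblasts, IP-10 is quantified by ELISA at 24 h after dosing. SRB staining of parallel wells monitors overt toxicity. Curves are fitted both directions against DMSO.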

[19] = BSK_KF3CT_SRB: Viability Assessment in the BioMAP Diversity Plus: KF3CT Assay (AID 2283069); conditions: primary human keratinocytes with fibroblasts;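 further: total protein by sulforhodamine B staining as a cytotoxicity measure; read 24 h after compound addition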
How it was run: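 Keratinocytes co-cultured with foreskin fibroblasts (human primary); chemical added, 24 h; fix 10% TCA, stain 0.1% SRB, A560. Bidirectional fit vs DMSO.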

[20] = read-out: Interleukin-1 alpha (IL1a), IL1A (gene 3552); experiment: BSK_KF3CT_IL1a: BioMAP Diversity Plus: KF3CT Assay for Interleukin-1 alpha (IL1a) Biomarker Activity (AID 2283070); conditions: primary human keratinocytes with fibroblasts; actives raise or lower the signal
How it was run: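 Chemicals were dosed onto co-cultured human keratinocytes and foreskin fibroblasts, IL-1a was quantified by ELISA at 24 h, and activity was fitted in both directions relative to DMSO controls.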

Measured: AC50

CC[C@@H]1C[C@H](N(Cc2cc(C(F)(F)F)cc(C(F)(F)F)c2)C(C)=O)c2cc(C(F)(F)F)ccc2N1C(=O)OC(C)C
active: [3] 1.22 µM
not listed: [20]
inactive: all other assays above

O=C1CCC(C2CCCCC2)CC1
active: [3] 33.1 µM | [6] 20.7 µM | [7] 29.9 µM | [8] 32.5 µM | [9] 19.5 µM | [10] 29.8 µM | [11] 34.4 µM | [12] 32.7 µM | [14] 33.3 µM | [15] 31.6 µM | [16] 31.7 µM | [18] 31.5 µM
inactive: [1] | [2] | [4] | [5] | [13] | [17] | [19]

C[C@]12CC[C@@H]3c4ccc(O)cc4CC[C@H]3[C@@H]1CCC2=O
active: [9] 17.6 µM
not listed: [20]
inactive: all other assays above

O=C(O)Cn1c(=O)n(Cc2ccc(Br)cc2F)c(=O)c2ccc(Cl)cc21
not listed: [11] | [20]
inactive: all other assays above

Cc1ccc(C(C)C)cc1
not listed: [20]
inactive: all other assays above

CN(C)C(=O)C1(N2CCCCC2)CCN(CC[C@@]2(c3ccc(Cl)c(Cl)c3)CN(C(=O)c3ccccc3)CCO2)CC1
active: [1] 34.7 µM | [2] 31 µM | [3] 27.2 µM | [4] 24.4 µM | [5] 30 µM | [6] 25.4 µM | [7] 9.57 µM | [8] 33.7 µM | [9] 5.15 µM | [10] 20.8 µM | [11] 13.3 µM | [12] 24.8 µM | [13] 33.3 µM | [14] 29.2 µM | [15] 14.9 µM | [16] 12.3 µM | [17] 35.2 µM | [18] 31.3 µM | [19] 28.4 µM | [20] 34.3 µM

Clc1cc(Cl)c2c(c1)N=C1CCCCCN1C2
inactive: all assays above

c1ccc2ccccc2c1
not listed: [20]
inactive: all other assays above

O=C1O[C@H]([C@@H](O)CO)C(O)=C1O
not listed: [20]
inactive: all other assays above

CC/C(=C(/CC)c1ccc(O)cc1)c1ccc(O)cc1
inactive: [1] | [4] | [7] | [8]
active: [2] 11 µM | [3] 20 µM | [5] 20 µM | [6] 11.4 µM | [9] 7.02 µM | [10] 20 µM | [11] 25.7 µM | [12] 33.4 µM | [13] 28.1 µM | [14] 28.6 µM | [15] 13.6 µM | [16] 20 µM | [17] 31.8 µM | [18] 17.7 µM | [19] 25.3 µM

CCCCOC(=O)c1ccc(O)cc1
active: [9] 20 µM
not listed: [20]
inactive: all other assays above
